ChEMBL document CHEMBL3433997, “St. Jude Leishmania screening dataset” (2016)

Experiments:
Assay type in all cases: functional
[1] = biological target: Solute carrier family 2, facilitated glucose transporter member 1 (Homo sapiens) (UniProt P11166); assay: ST_JUDE_LEISH: Cytotoxicity at 2uM final concentration against transgenic Leishmania Mexicana promastigotes LmGLUT1 that are glucose transport deficient and complemented with the human glucose transporter GLUT1. Activity is measured by DNA content using SYBR green in vitro
[2] = biological target: Hexose transporter 1 (Plasmodium falciparum) (UniProt O97467); assay: ST_JUDE_LEISH: Cytotoxicity at 2uM final concentration against transgenic Leishmania Mexicana promastigotes LmPfHT that are glucose transport deficient and complemented with the Plasmodium falciparum hexose transporter. Activity is measured by DNA content using SYBR green in vitro
[3] = biological target: Glucose transporter (Leishmania mexicana) (UniProt O61059); assay: ST_JUDE_LEISH: Cytotoxicity at 2uM final concentration against transgenic Leishmania Mexicana promastigotes LmGT2 that are glucose transport deficient and complemented with the L. Mexicana glucose transporter 2. Activity is measured by DNA content using SYBR green in vitro

Sequence of Solute carrier family 2, facilitated glucose transporter member 1 (Homo sapiens) (P11166 whole entry): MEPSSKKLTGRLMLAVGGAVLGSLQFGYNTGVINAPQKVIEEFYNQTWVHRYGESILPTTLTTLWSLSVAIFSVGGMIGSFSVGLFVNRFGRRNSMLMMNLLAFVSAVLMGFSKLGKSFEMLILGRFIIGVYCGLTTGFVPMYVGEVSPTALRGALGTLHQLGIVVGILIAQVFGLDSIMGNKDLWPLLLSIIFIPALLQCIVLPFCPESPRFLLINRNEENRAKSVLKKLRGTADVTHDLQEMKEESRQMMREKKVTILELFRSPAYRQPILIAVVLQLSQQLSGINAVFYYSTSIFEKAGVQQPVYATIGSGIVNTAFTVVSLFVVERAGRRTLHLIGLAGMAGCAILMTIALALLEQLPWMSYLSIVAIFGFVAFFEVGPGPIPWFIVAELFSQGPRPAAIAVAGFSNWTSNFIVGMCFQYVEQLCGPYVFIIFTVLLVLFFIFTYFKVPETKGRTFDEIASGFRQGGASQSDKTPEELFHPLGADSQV

| SMILES | inhibition [1] [%] | inhibition [2] [%] | inhibition [3] [%] |
| --- | --- | --- | --- |
| CS(=O)(=O)Cc1ccc(Nc2ncc(Cl)c(Nc3cccnc3C(N)=O)n2)cc1 | 28.2 | 32.1 | 23 |
| CC1=C(C(=O)Nc2cc3cn[nH]c3cc2F)C(c2cccc(O)c2F)CC(=O)N1 (stereo unspecified) | -2.25 | -3.23 | 0.72 |
| O=C(C=CC(=O)N1CCCCC1)NCc1ccccc1 | 2.97 | 3.29 | 2 |
| O=C(Nc1ccc(C(=O)Oc2ccc3ccccc3c2)cc1)N[C@@H](Cc1ccc(O)cc1)C(=O)NC1CCN(Cc2ccc(O)cc2)C1 (stereo partly specified) | 0.75 | -0.55 | -2.23 |
| COc1cc2c(cc1CCNCCCCNCCc1cc3c(cc1OC)CCCC3)CCCC2 | 99.4 | 98.4 | 106 |
| CN(Cc1cccc(F)c1)C1CCCN(c2cc(NC(=O)c3ccccc3)ccn2)C1 (stereo unspecified) | 4.12 | 4.07 | 3.71 |
| CCCC(CNCc1cccc(OC(F)(F)C(F)F)c1)CNc1cc(=O)c2ccccc2[nH]1 (stereo unspecified) | -0.75 | -0.41 | -4.05 |
| O=C(Cc1cccnc1)Nc1cccc(-c2cccc(-c3nc4cc(C(F)(F)F)ccc4[nH]3)c2)c1 | 2.67 | 1.57 | 1.35 |
| Cc1nc(-c2ccc(C#N)cc2)sc1C(=O)NCCCCN1CCC(c2ccc3c(c2OCCO)CCCC3)CC1 | 6.87 | 6.02 | 3.7 |
| CC1(C)N=C(N)N=C(N)N1OCc1ccc2c(c1)OCO2 | 9.15 | 6.63 | 13.4 |
| COc1ccc(Nc2nc(NCc3cccnc3)cc(-c3ccc(OC)cc3)n2)cc1 | -0.44 | 0.66 | -0.82 |
| Nc1c2c(nc3ccc(C(=O)Nc4ccccc4)cc13)CCCC2 | 4.09 | 3.96 | 3.87 |
| Cc1ccc(C(NC(=O)C2CCCCC2)c2ccc3cccnc3c2O)cc1 (stereo unspecified) | 0.75 | 1.7 | 0.54 |
| CCCCCCCCN1CCCN(C(=O)c2cccc(NC(=O)Nc3ccc4ccccc4c3)c2)CC1 | 0.2 | -0.59 | -0.77 |
| O=C(Nc1ccc2oc(-c3ccc(Br)cc3)nc2c1)c1ccc([N+](=O)[O-])o1 | 10.3 | 6.94 | 6.73 |
| CCC(C)OC(=O)C1=C(C)NC2=C(C(=O)CC(c3ccc(OC)c(OC)c3)C2)C1c1ccc(C)o1 (stereo unspecified) | 2.36 | 8.1 | 3.8 |

| SMILES | inhibition [1] [%] | inhibition [2] [%] | inhibition [3] [%] |
| --- | --- | --- | --- |
| CCCc1cc(C(C)=O)ccc1OCCCON1C(=N)N=C(N)NC1(C)C | 22.1 | 29.3 | 20.5 |
| O=C(Nc1ccc(OC2CCN(Cc3ccc(F)cc3)CC2)c(Cl)c1)c1ccc(F)cc1 | 2.58 | 3.52 | 7.21 |
| O=C(c1cc(-c2ccco2)n[nH]1)N1CCN(S(=O)(=O)c2ccc(Cl)cc2)CC1 | -0.38 | -0.62 | -1.09 |
| c1cc2[nH]c(CCc3nc4cc(C5=NC6CCCCC6N5)ccc4[nH]3)nc2cc1C1=NC2CCCCC2N1 (stereo unspecified) | 19.7 | 18.5 | 6.48 |
| CCCCc1nc2nc(N)nc(N)c2cc1CCC | 1.72 | 6.46 | 1.5 |
| CCc1nc2c(cnn2CC)c(NC2CCOCC2)c1CNC(=O)c1ccoc1C | 6.4 | 6.38 | 2.97 |
| O=C(/C=C/c1ccc(Cl)c(Cl)c1)N1CCC(CN2CCC(Cc3c[nH]c4ccccc34)CC2)CC1 | 4.43 | 4.8 | 3.96 |
| COc1cccc(C(=O)Nc2ccc(S(=O)(=O)c3cc4c(cc3OC)CCN(C)CC4)cc2)c1 | 1.6 | -0.4 | 1.23 |
| CCn1c(-c2nonc2N)nc2c(-c3cccc(NC(=O)Nc4cccc(OC)c4)c3)ncc(OCCCN)c21 | 0.06 | 2.8 | 1.32 |
| COCCOC(=O)C(=O)c1c(-c2ccccc2)c(-c2ccc(OC)c(OC)c2)c2c3cc(OC)c(OC)cc3ccn12 | 4.89 | 2.7 | 1.72 |
| COC(=O)c1cccc(CN(CCC(O)(C(F)(F)F)C(F)(F)F)C(=O)CC2CCCC2)c1 | 3.39 | 1.44 | 1.91 |
| O=C(Nc1ccnc(-c2cccnc2)n1)c1cc(C(F)(F)F)cc(C(F)(F)F)c1 | -1.69 | 0.27 | -3.85 |
| CCCc1cc(OC)c(CC2c3cc(O)c(Cl)cc3CCN2C)cc1OC (stereo unspecified) | 9.73 | 7.17 | 14.9 |
| O=C(Cc1ccc[n+]([O-])c1)Nc1ccc(-c2cccc(-c3nc4cc(C(F)(F)F)ccc4[nH]3)c2)cc1 | 1.49 | 1.61 | -0.42 |
| CCCCCN1CCCCC(NS(=O)(=O)c2ccc(C(=O)Nc3cccc(C(F)(F)F)c3)cc2)C1 (stereo unspecified) | 6.68 | 5.05 | 3.25 |
| COc1ccccc1CCC(C)(C)NC(=O)CC(CCc1ccccc1)Nc1ccc(C#N)c2ccccc12 (stereo unspecified) | -0.97 | -0.79 | -3.34 |
